Our source for the AC50 and outcome values is PubChem BioAssay (EPA / NIEHS).

The target in experiment [1] is human CYP2D6, CYP2D6 (gene 1565) (UniProt P10635). Briefly: NVS_ADME_hCYP2D6: NovaScreen (NVS) CYP450-related Enzyme Activity (ADME) Assay for human CYP2D6 (AID 2283107). The procedure, abridged:
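Cell-free assay using recombinant enzyme expressed in insect cells, with fluorescence-intensity readout of enzyme activity 1 hour after chemical dosing. Loss of signal versus acetonitrile negative control indicates inhibition. Primary screen ran in duplicate at 10 uM; actives were retested in concentration series.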

Experiment [2] deals with Cytochrome P450 3A4 (Homo sapiens) (UniProt P08684). Briefly: NVS_ADME_hCYP3A4: NovaScreen (NVS) CYP450-related Enzyme Activity (ADME) Assay for human CYP3A4 (AID 2283110). In a few lines: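 Recombinant CYP3A4 from insect cells, fluorescence enzyme read-out, 0.33 h after chemical addition. Acetonitrile = negative control/baseline. Primary HTS: 10 uM in duplicate; actives re-tested in concentration series.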

In experiment [3] the target is Cytochrome P450 2C19 (Homo sapiens) (UniProt P33261). Briefly: NVS_ADME_hCYP2C19: NovaScreen (NVS) CYP450-related Enzyme Activity (ADME) Assay for human CYP2C19 (AID 2283113).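 On AC50: potency for inhibition seen as loss of fluorescent signal.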 In a few lines: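 Cell-free assay of recombinant human CYP2C19 expressed in insect cells, with a fluorogenic substrate; fluorescence intensity read 1 hour after dosing. Loss of signal relative to acetonitrile negative control indicates inhibition. Primary screen at 10 uM in duplicate, then concentration series.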

Experiment [4] addresses human Acetylcholinesterase (AChE), ACHE (gene 43) (UniProt P22303). As to the kind of experiment: NVS_ENZ_hAChE: NovaScreen (NVS) Enzymatic Assay for human Acetylcholinesterase (AChE) (AID 2283129). The procedure, abridged:
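Actives from a duplicate single-point screen (25 uM) were followed up in concentration series. Enzyme activity read by absorbance (colorimetric) 0.33 hour after dosing, cell-free, normalized to DMSO, with loss of signal scored.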

Experiment [5] concerns the target human CYP4F12, CYP4F12 (gene 66002) (UniProt Q9HCS2). As to the kind of experiment: NVS_ADME_hCYP4F12: NovaScreen (NVS) CYP450-related Enzyme Activity (ADME) Assay for human CYP4F12 (AID 2283111). In a few lines: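 Recombinant enzyme with a fluorescent substrate, signal read at 0.5 h post-dose; activity loss analysed relative to acetonitrile. Compounds first run in duplicate at 10 uM, with follow-up concentration-response testing of actives.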

Experiment [6] deals with human AMP-activated Protein Kinase, alpha 1 (AMPKa1), PRKAA1 (gene 5562) (UniProt Q13131). As to the kind of experiment: NVS_ENZ_hAMPKa1: NovaScreen (NVS) Enzymatic Assay for human AMP-activated Protein Kinase, alpha 1 (AMPKa1) (AID 2283130). The procedure, abridged: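 Compounds were screened in duplicate at 25 uM, and those reaching ~30% inhibition were titrated up to 50 uM. The enzyme was recombinant human AMPKα1, and kinase turnover was read by fluorescence/mobility shift 1 h post-dosing as loss of signal versus DMSO.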

The target of experiment [7] is human AKT serine/threonine Kinase 2 (AKT2), AKT2 (gene 208) (UniProt P31751). Briefly: NVS_ENZ_hAKT2: NovaScreen (NVS) Enzymatic Assay for human AKT serine/threonine Kinase 2 (AKT2) (AID 2283141). In a few lines: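 Cell-free fluorescence/electrophoretic mobility shift readout of recombinant human AKT2 activity, 1 h after chemical dosing. Duplicate primary screen at 25 uM, then singleton concentration-response up to 50 uM; loss of signal versus DMSO baseline.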

The target in experiment [8] is human Caspase 2 (CASP2), CASP2 (gene 835) (UniProt P42575). Briefly: NVS_ENZ_hCASP2: NovaScreen (NVS) Enzymatic Assay for human Caspase 2 (CASP2) (AID 2283135). In a few lines:
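Single-point duplicate testing at 25 uM preceded concentration series topping at 50 uM. Activity of the recombinant E. coli-derived protease was followed by fluorescent substrate cleavage 1 h post-dosing, relative to DMSO.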

Experiment [9] concerns the target human Acid Phosphatase 1 (ACP1), ACP1 (gene 52) (UniProt P24666). Briefly: NVS_ENZ_hACP1: NovaScreen (NVS) Enzymatic Assay for human Acid Phosphatase 1 (ACP1) (AID 2283136). The procedure, abridged:
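Cell-free fluorescence read-out of phosphatase activity, substrate and product separated by mobility shift, taken 1.5 h after compound addition; protein produced in Sf9. Single 25 uM duplicate screen, followed by concentration series for actives, scored as signal loss relative to DMSO.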

For experiment [10], the target named is human Caspase 5 (CASP5), CASP5 (gene 838) (UniProt P51878). Briefly: NVS_ENZ_hCASP5: NovaScreen (NVS) Enzymatic Assay for human Caspase 5 (CASP5) (AID 2283137). In a few lines: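 Fluorescent substrate readout of CASP5 activity (loss-of-signal), measured 2 h post-dose. Protein expressed in E. coli. Primary screen duplicate at 25 uM; actives meeting threshold (e.g., 30% inhibition) rerun singleton, max 50 uM.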

Experiment [11] deals with rat CYP2A2, Cyp2a2 (gene 24895) (UniProt P15149). Briefly: NVS_ADME_rCYP2A2: NovaScreen (NVS) CYP450-related Enzyme Activity (ADME) Assay for rat CYP2A2 (AID 2283116). The procedure, abridged:
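Compounds first tested in duplicate at 10 uM, then in singleton concentration series up to 20 uM when over threshold. Activity of the recombinant enzyme read by fluorescence at 0.2 h, normalised to acetonitrile vehicle.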

Structures are written as SMILES. “And” between values parts separate entries of the source, which are not always exact repeats. Equal entries are not always repeated. Results filed as inconclusive are left out. The source made the active and inactive calls. How the source made its calls: active means hit-call score of the fitted dose curve at least 0.9, where 1 is the maximum; inconclusive means response in the unintended direction; inactive means score below 0.9.

Sequence of human Acetylcholinesterase (AChE), ACHE (gene 43) (P22303 whole entry, looked up): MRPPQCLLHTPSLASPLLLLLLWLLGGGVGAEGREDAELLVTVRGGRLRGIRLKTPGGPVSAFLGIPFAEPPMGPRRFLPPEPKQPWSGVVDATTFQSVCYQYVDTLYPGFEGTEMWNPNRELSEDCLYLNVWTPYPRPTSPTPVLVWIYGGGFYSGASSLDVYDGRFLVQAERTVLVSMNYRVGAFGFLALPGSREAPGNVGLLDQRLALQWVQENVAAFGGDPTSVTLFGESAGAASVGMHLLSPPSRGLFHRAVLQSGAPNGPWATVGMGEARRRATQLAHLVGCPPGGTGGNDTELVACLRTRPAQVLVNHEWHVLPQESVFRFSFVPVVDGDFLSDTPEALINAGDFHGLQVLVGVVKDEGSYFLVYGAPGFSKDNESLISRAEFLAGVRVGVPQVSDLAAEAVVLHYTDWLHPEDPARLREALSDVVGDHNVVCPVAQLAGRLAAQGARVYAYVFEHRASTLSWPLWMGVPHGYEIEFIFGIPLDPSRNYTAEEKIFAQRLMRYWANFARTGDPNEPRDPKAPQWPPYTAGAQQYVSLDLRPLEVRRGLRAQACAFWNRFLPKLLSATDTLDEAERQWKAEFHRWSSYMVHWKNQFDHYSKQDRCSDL
Sequence of Cytochrome P450 3A4 (Homo sapiens) (P08684 whole entry, looked up): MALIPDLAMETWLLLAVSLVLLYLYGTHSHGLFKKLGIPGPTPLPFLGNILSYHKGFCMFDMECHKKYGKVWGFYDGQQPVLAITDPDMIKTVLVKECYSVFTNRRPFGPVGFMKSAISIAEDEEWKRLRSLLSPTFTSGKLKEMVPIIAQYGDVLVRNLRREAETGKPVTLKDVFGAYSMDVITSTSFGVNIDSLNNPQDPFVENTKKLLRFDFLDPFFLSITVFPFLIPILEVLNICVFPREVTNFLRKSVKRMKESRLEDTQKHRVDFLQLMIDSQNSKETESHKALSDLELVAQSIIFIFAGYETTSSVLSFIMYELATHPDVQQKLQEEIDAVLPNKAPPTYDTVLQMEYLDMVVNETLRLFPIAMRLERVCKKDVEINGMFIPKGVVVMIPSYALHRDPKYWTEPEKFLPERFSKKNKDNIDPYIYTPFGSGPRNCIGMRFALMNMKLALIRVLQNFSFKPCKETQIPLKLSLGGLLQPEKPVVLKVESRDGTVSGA
Sequence of human Caspase 2 (CASP2), CASP2 (gene 835) (P42575 whole entry, looked up): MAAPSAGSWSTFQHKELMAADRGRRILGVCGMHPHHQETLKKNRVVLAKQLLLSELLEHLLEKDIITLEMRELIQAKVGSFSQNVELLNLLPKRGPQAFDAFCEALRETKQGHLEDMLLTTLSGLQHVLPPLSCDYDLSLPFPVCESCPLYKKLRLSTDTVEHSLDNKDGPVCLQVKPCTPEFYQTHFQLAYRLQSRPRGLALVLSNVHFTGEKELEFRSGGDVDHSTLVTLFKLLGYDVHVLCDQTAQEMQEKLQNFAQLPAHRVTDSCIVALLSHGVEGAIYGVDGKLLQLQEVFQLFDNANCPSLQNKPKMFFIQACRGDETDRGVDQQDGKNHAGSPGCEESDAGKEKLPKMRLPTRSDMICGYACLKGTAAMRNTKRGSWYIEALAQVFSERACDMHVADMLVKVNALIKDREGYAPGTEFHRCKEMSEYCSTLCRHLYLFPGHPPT
Sequence of human AMP-activated Protein Kinase, alpha 1 (AMPKa1), PRKAA1 (gene 5562) (Q13131 whole entry, looked up): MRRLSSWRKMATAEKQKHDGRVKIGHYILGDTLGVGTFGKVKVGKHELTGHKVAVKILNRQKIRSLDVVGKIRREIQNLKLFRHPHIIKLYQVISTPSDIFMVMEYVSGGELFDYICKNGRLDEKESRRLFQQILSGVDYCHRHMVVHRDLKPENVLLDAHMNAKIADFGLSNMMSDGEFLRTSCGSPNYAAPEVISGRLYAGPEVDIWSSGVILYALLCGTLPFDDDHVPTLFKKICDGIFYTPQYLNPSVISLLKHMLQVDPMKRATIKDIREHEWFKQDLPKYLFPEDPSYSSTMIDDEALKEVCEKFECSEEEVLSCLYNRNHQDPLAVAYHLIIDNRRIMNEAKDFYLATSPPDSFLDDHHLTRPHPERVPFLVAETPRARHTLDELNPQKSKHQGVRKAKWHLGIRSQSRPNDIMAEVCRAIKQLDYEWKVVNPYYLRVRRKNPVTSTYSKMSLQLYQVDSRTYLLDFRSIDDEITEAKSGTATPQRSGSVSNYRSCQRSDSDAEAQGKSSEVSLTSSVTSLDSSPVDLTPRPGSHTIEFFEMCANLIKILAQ
Sequence of human CYP4F12, CYP4F12 (gene 66002) (Q9HCS2 whole entry, looked up): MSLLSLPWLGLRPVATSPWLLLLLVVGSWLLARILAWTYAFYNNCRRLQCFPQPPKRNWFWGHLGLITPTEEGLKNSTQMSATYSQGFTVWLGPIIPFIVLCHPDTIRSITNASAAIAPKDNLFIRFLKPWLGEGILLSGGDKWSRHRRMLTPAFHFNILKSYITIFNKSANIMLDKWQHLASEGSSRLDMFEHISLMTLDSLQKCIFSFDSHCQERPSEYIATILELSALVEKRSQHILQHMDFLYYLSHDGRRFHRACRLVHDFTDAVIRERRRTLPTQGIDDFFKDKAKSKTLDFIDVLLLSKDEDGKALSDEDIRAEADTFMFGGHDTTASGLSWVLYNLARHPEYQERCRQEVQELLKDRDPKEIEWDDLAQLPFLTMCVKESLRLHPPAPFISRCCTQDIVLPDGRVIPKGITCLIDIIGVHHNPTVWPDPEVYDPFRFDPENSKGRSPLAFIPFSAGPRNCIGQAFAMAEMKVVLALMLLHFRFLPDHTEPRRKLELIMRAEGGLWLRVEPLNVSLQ
Sequence of human CYP2D6, CYP2D6 (gene 1565) (P10635 whole entry, looked up): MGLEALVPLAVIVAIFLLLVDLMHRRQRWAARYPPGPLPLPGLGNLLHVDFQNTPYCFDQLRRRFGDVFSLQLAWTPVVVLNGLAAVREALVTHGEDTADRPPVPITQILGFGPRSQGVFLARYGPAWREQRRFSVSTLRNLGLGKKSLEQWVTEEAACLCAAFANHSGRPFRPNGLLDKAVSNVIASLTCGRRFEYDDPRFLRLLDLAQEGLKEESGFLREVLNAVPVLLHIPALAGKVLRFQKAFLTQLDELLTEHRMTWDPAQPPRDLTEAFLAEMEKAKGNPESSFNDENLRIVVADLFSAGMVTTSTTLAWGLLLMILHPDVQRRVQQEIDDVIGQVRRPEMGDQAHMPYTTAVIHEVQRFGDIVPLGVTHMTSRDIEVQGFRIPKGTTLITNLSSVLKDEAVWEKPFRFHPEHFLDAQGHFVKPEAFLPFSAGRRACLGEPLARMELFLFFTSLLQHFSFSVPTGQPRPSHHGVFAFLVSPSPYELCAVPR
Sequence of rat CYP2A2, Cyp2a2 (gene 24895) (P15149 whole entry, looked up): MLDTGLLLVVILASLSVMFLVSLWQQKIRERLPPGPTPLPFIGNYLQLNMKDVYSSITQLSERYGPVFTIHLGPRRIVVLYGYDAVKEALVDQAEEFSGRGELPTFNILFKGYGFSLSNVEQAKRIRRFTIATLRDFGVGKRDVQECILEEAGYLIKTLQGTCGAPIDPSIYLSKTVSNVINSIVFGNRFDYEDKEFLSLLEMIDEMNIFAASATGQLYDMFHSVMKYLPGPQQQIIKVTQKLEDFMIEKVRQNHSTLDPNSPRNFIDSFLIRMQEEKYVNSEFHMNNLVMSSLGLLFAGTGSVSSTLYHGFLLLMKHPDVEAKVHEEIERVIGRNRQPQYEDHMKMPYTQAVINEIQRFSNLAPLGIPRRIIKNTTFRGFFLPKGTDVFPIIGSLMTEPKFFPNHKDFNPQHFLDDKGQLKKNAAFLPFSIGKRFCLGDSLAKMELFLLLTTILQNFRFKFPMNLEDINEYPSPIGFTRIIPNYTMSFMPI
Sequence of human AKT serine/threonine Kinase 2 (AKT2), AKT2 (gene 208) (P31751 whole entry, looked up): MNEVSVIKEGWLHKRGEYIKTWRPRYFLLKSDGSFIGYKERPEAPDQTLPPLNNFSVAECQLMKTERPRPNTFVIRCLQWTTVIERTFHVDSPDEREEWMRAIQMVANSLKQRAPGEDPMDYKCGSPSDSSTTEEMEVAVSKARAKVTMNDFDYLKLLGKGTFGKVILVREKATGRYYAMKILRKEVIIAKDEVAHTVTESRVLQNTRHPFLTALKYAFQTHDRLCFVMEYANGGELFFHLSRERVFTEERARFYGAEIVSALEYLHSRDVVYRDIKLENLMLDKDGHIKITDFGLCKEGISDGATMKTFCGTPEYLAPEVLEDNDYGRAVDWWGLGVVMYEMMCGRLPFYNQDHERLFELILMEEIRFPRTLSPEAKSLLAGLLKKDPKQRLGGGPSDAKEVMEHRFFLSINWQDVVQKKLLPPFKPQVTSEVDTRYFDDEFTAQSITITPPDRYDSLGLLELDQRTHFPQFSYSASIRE
Sequence of human Acid Phosphatase 1 (ACP1), ACP1 (gene 52) (P24666 whole entry, looked up): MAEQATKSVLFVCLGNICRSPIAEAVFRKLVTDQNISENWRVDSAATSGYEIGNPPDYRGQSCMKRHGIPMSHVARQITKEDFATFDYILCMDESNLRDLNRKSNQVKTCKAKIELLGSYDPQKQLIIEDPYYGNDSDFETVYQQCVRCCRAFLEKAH
Sequence of human Caspase 5 (CASP5), CASP5 (gene 838) (P51878 whole entry, looked up): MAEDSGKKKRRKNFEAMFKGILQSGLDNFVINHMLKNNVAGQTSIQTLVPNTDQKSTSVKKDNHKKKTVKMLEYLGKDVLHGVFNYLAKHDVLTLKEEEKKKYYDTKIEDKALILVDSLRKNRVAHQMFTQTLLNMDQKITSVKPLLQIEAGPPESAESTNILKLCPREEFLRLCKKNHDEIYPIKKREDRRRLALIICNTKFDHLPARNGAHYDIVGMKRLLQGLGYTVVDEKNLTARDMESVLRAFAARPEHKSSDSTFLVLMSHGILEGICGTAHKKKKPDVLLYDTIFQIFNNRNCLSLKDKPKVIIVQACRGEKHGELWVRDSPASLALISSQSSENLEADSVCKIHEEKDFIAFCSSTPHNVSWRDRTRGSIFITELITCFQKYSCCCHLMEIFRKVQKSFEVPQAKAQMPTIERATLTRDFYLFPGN

For `CCCCCCCCCC[N+](C)(C)CCCCCCCCCC`, the half-maximal activity concentration (AC50) in experiment [1] is 1.38 µM (active); in [2] it was 9.61 µM (active); in experiment [3], 6.37 µM (active); in experiment [4] it was 12.4 µM (active).

Regarding `Cc1ccc(O)c(C)c1`, in experiment [5], the outcome was inactive.

Turning to `Oc1ccc(C(c2ccc(O)cc2)(C(F)(F)F)C(F)(F)F)cc1`, the AC50 in experiment [2] is 7.65 µM (active); in experiment [5], 3.97 µM (active); in experiment [3] it was 0.145 µM (active); in [6], 13.5 µM (active). The call in experiment [4] was inactive.

`CCCCCCOC(=O)c1ccccc1C(=O)OCCCCCC`: the molecule was classed as inactive in experiment [7].

Take `Cc1cccc(C)c1N`: in experiment [2], the result was inactive.

Consider `CCC(C)c1cc([N+](=O)[O-])cc([N+](=O)[O-])c1O` (stereo not drawn), for which, in experiment [3], the AC50 was 15.2 µM (active).

In the case of `Cc1cc2c3c(c1)C(c1ccccc1)=N[C@@H](NC(=O)c1ccncc1)C(=O)N3CC2`, the outcome in [2] was inactive.

As for `O=C(N[C@H]1CN2CCC1CC2)c1cc2ccoc2cn1`, the half-maximal activity concentration (AC50) in experiment [1] was 2.09 µM (active). In experiment [8], the outcome was inactive.

As to `CCC(C)(c1ccc(O)cc1)c1ccc(O)cc1`, the result in experiment [2] was inactive. Besides, in experiment [3], the AC50 is 4.4 µM (active).

Regarding `CCCCCCCCOC(=O)c1ccccc1C(=O)OCCCCCCCC`, the call in [4] was inactive.

`O=C(O)C(F)(F)C(F)(F)C(F)(F)C(F)(F)C(F)(F)C(F)(F)C(F)(F)C(F)(F)F`: the results for the AC50 in experiment [6] and in [10] were 36.7 µM (active) and 12.8 µM (active), respectively. In addition, the molecule was called inactive in experiment [9].

Take `CC(C)(O)C(=O)Nc1ccc([N+](=O)[O-])c(C(F)(F)F)c1`: in experiment [3], the concentration at half-maximal activity (AC50) was 3.49 µM (active).

As to `CN(C)CCO`, in [3], the molecule was called inactive.

Turning to `C[C@]12CCC(=O)C=C1CC[C@@H]1[C@@H]2CC[C@]2(C)C(=O)CC[C@@H]12`, the AC50 in experiment [3] is 10 µM (active) and 6.19 µM (active) and 5.77 µM (active); in experiment [11] it was 1.52 µM (active). Further, the molecule was classed as inactive in [4] and in experiment [8].

What is called AC50 is the midpoint of the concentration-response curve, whichever way the signal moves.
